According to PubChem BioAssay (NCATS):
Records with an inconclusive call do not appear. The source made the active and inactive calls. The call rests on the fitted dose curve; in most records, active means well fitted activation curve with a large enough effect; inconclusive means small, poorly fitted or top-dose-only effect; inactive means no such curve, though single readings can be large or run the other way.

These molecules were tested against Cellular tumor antigen p53 (Homo sapiens) (UniProt P04637) (assay: Primary qHTS for small molecule compounds that upregulate eGFP-tagged delta133p53alpha (in N-terminal) cells. (AID 2060322; further: nearly all actives have a fitted effect of over 75% in size;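 on activation: series mostly up to about 56 µM; 0% = DMSO vehicle and 100% = reference activator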)). Conditions: NCI-H358 eGFP-delta133p53alpha fluorescence, 24 h; activation: hits give high values.
Outline: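 NCI-H358 cells pre-induced 24 h with 10 ng/ml doxycycline to express N-terminal eGFP-delta133p53alpha, then dosed 24 h at 37C without doxycycline; fixed, Hoechst-stained, GFP intensity by laser scanning cytometry, normalized to DMSO (0%) and 57.5 uM 5-azacytidine (100%).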
Potency means the concentration at half of the fitted maximal effect.

Sequence of Cellular tumor antigen p53 (Homo sapiens) (P04637 whole entry, looked up): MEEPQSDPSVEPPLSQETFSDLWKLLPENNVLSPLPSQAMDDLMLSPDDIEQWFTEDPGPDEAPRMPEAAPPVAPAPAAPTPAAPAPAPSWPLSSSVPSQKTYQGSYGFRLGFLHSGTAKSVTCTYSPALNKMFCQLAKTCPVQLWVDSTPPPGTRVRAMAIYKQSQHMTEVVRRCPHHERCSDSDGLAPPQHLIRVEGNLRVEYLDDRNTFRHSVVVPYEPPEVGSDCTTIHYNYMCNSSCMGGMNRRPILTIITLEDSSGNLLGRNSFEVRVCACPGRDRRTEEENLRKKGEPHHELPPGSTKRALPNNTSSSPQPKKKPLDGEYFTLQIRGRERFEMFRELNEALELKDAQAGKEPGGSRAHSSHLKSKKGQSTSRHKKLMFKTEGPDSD

SMILES	activation	Potency
CC(=O)OCC(=O)O[C@@H]1[C@H]2[C@@H](OC(=O)c3ccccc3)[C@@H](C)C[C@]2(O)[C@H](OC(C)=O)C2(C)[C@H]3CC(C)(C)C(=O)[C@@H]3CC1(OC(C)=O)[C@@H]2OC(C)=O (stereo partly drawn)	-11.6% (inactive)	–
COC(=O)C1=C[C@@H](O)[C@@H](O)[C@H](O[C@@H]2O[C@H](CO)[C@@H](O)[C@H](O)[C@H]2OC(=O)/C=C/c2ccccc2)C1	-26% (inactive)	–
COc1ccccc1-c1cc(Nc2cccc(CS(N)(=O)=O)c2)ncn1	–	8.49 µM (active)
CC1CCC(=O)CC(O)C(O)CC(=O)O1 (stereo not drawn)	10.7% (inactive)	–
CC(=O)OC1C(c2ccccc2)CCC(c2ccccc2)C1OC(C)=O (stereo not drawn)	1.53% (inactive)	–
CCC(=O)N[C@@H]1Cc2ccccc2[C@H](c2ccccc2)C1	-0.333% (inactive)	–
C=C1Cc2c(Cl)cc3[nH]c4c5c3c2[C@@]2(O)[C@@H]1C[C@@H]2C(C)(C)O[C@H]5C1CC[C@@]2(O)[C@@]35O[C@@H]3[C@H]3OC(C)(C)[C@H]3O[C@H]5CC[C@]2(C)[C@@]41C (stereo partly drawn)	-14.5% (inactive)	–
N#Cc1cc(CN2CCC(Nc3ncnc4sc(Cl)cc34)CC2)ccc1F	5% (inactive)	–
Cc1coc2c1CC1OC1(C)CCC1OC1(C)C2 (stereo not drawn)	4.46% (inactive)	–
CC(=O)c1ccc(O[C@@H]2O[C@H](CO[C@@H]3OC[C@@H](O)[C@H](O)[C@H]3O)[C@@H](O)[C@H](O)[C@H]2O)cc1	-12.2% (inactive)	–
Cc1c(O)cc2c(c1O)COC1(O)CCCOC21 (stereo not drawn)	-17.6% (inactive)	–
CCOc1cccc(NC(=O)c2ccc(N3CCCC3)c(C(F)(F)F)c2)c1	5.67% (inactive)	–
CC(=O)O[C@H](C[C@@H](C)[C@H]1C(=O)[C@H](O)[C@@]2(C)[C@@H]3CCC4C(C)(C)[C@@H](O[C@@H]5OC[C@H](O)[C@H](O)[C@H]5O)CC[C@@]45C[C@@]35CC[C@]12C)[C@@H]1OC1(C)C (stereo partly drawn)	8.04% (inactive)	–
